Data: PMC8384837, “Expanding the binding specificity for RNA recognition by a PUF domain”

Legend:
Assay in all cases: yeast three-hybrid, YBZ-1, SC-Leu-His + 0.5 mM 3-AT, 4 days
Conditions in all cases: tags: N-Gal4 AD-HA kept; label: inside an RPR1-promoter hybrid RNA with tandem MS2 sites; ssRNA
PUM1 PUF domain R4-MPT = PUM1 PUF domain R4-MPT (Homo sapiens, UniProt Q14671 828-1176, N971M;H972P;Q975T)
Outline: (§1)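 Each repeat of the Pumilio-1 PUF domain was randomized at its three base-contacting residues, and these libraries were co-expressed from a centromeric plasmid with matching RNA elements in strain YBZ-1. After four days on SC-Leu (input) or SC-Leu-His + 0.5 mM 3-AT (selection), the repeat regions were PCR-amplified and Illumina-sequenced. The interaction score compares variant frequency between input and selection as a log change, computed in log2 with a pseudocount of 1 for absent variants.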

PUM1 PUF domain R5-TRW = PUM1 PUF domain R5-TRW (Homo sapiens, UniProt Q14671 828-1176, C1007T;Q1011W)
Outline: as §1

PUM1 PUF domain R8-RWL = PUM1 PUF domain R8-RWL (Homo sapiens, UniProt Q14671 828-1176, N1122R;Y1123W;Q1126L)
Outline: as §1

PUM1 PUF domain R3-VRF = PUM1 PUF domain R3-VRF (Homo sapiens, UniProt Q14671 828-1176, C935V;Q939F)
Outline: as §1

PUM1 PUF domain R4-SLY = PUM1 PUF domain R4-SLY (Homo sapiens, UniProt Q14671 828-1176, N971S;H972L;Q975Y)
Outline: as §1

PUM1 PUF domain R8-RWC = PUM1 PUF domain R8-RWC (Homo sapiens, UniProt Q14671 828-1176, N1122R;Y1123W;Q1126C)
Outline: as §1

PUM1 PUF domain R3-SCQ = PUM1 PUF domain R3-SCQ (Homo sapiens, UniProt Q14671 828-1176, C935S;R936C)
Outline: as §1

PUM1 PUF domain R3-SVE = PUM1 PUF domain R3-SVE (Homo sapiens, UniProt Q14671 828-1176, C935S;R936V;Q939E)
Outline: as §1

PUM1 PUF domain R3-STD = PUM1 PUF domain R3-STD (Homo sapiens, UniProt Q14671 828-1176, C935S;R936T;Q939D)
Outline: as §1

With “GGCUAGAACUAGUGGAUCCCCCGGCGCCCGGCGGCUCGAGCCCGGGUAAGUGUAAAUAGUCUGCAUGCCGCCGGGCGCCAUGCCUGCAGGUCGACUCUAGAAAACAUG” the binding signal (PUM1 PUF domain R4-MPT) was 3.73 log2 enrichment (interaction score), the binding signal (PUM1 PUF domain R5-TRW) was 2.78 log2 enrichment (interaction score) and the binding signal (PUM1 PUF domain R8-RWL) was 5.06 log2 enrichment (interaction score). For the same sequence, the binding signal (PUM1 PUF domain R3-VRF) was 4.4 log2 enrichment (interaction score), the binding signal (PUM1 PUF domain R4-SLY) was 2.48 log2 enrichment (interaction score) and the binding signal (PUM1 PUF domain R8-RWC) was 4.9 log2 enrichment (interaction score).

In the case of “GGCUAGAACUAGUGGAUCCCCCGGCGCCCGGCGGCUCGAGCCCGGGUAAGUGUAUAUAGUCUGCAUGCCGCCGGGCGCCAUGCCUGCAGGUCGACUCUAGAAAACAUG”, the binding signal (PUM1 PUF domain R4-MPT) is reported as 2.81 log2 enrichment (interaction score).

For “GGCUAGAACUAGUGGAUCCCCCGGCGCCCGGCGGCUCGAGCCCGGGUAAGUGUAAUUAGUCUGCAUGCCGCCGGGCGCCAUGCCUGCAGGUCGACUCUAGAAAACAUG”, the binding signal (PUM1 PUF domain R3-SCQ) was 1.65 log2 enrichment (interaction score).

“GGCUAGAACUAGUGGAUCCCCCGGCGCCCGGCGGCUCGAGCCCGGGUAAGUGUAAGUAGUCUGCAUGCCGCCGGGCGCCAUGCCUGCAGGUCGACUCUAGAAAACAUG” was tested, and the binding signal (PUM1 PUF domain R3-SCQ) was 2.27 log2 enrichment (interaction score), the binding signal (PUM1 PUF domain R3-SVE) was 4.64 log2 enrichment (interaction score) and the binding signal (PUM1 PUF domain R3-STD) was 2.07 log2 enrichment (interaction score).

For “GGCUAGAACUAGUGGAUCCCCCGGCGCCCGGCGGCUCGAGCCCGGGUAAGUGUGAAUAGUCUGCAUGCCGCCGGGCGCCAUGCCUGCAGGUCGACUCUAGAAAACAUG”, the binding signal (PUM1 PUF domain R5-TRW) was 0.38 log2 enrichment (interaction score).

For “GGCUAGAACUAGUGGAUCCCCCGGCGCCCGGCGGCUCGAGCCCGGGUAAGCGUAAAUAGUCUGCAUGCCGCCGGGCGCCAUGCCUGCAGGUCGACUCUAGAAAACAUG”, the binding signal (PUM1 PUF domain R8-RWL) was 6.58 log2 enrichment (interaction score) and the binding signal (PUM1 PUF domain R8-RWC) was 4.12 log2 enrichment (interaction score).
